Assay [1] in a line: qHTS assay to identify aromatase inhibitors - cell viability counter screen (AID 743084).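 Further: cells stimulated with testosterone during compound exposure; nearly all actives have a fitted effect of over 55% in size.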 Further: potency means the concentration at half of the fitted maximal effect. On the technique in general: qHTS replaces the single test concentration by a dilution series.
In assay [2] the target is Aryl hydrocarbon receptor (Homo sapiens) (UniProt P35869). As to the kind of experiment: qHTS assay to identify small molecule that activate the aryl hydrocarbon receptor (AhR) signaling pathway (AID 743085).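 Further: HG2L7.5c1 human HepG2 liver cells with stably integrated DRE-driven firefly reporter; series mostly up to about 70 µM; nearly all actives have a fitted effect of over 15% in size.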 The method, boiled down: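 AhR agonist activity is inferred from enhanced light output of a DRE-controlled firefly luciferase reporter in HepG2 cells, measured with ONE-Glo following 24 h treatment at 37C.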
Chain of Aryl hydrocarbon receptor (Homo sapiens) (P35869 whole entry, looked up): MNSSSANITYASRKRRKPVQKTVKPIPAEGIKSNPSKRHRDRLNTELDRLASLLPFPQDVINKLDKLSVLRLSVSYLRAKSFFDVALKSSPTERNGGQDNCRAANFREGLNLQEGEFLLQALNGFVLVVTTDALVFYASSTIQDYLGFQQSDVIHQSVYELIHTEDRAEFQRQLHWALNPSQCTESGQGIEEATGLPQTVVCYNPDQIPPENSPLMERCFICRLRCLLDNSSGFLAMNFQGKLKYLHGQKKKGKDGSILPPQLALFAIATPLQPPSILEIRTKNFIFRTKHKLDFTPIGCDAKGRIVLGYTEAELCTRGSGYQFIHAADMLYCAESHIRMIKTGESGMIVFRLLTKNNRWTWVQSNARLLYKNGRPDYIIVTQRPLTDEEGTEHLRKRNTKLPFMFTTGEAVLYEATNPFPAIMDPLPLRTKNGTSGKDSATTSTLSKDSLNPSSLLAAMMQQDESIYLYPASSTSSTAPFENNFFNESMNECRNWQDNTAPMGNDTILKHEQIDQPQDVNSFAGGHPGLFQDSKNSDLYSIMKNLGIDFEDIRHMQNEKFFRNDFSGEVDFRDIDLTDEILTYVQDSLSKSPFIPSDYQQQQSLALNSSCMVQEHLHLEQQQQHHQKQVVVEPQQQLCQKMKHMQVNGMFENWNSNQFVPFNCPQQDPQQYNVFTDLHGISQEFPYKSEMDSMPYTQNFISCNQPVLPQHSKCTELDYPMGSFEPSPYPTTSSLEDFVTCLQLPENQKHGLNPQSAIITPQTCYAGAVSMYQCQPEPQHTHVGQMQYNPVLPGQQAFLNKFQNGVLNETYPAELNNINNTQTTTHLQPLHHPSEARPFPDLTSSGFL

Assay [3] is described as follows: qHTS assay to identify small molecule that activate the aryl hydrocarbon receptor (AhR) signaling pathway - cell viability counter screen (AID 743086). Further: nearly all actives have a fitted effect of over 45% in size. Further: potency means the concentration at half of the fitted maximal effect. The method, boiled down:
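HepG2-AhR-luc (HG2L7.5c1) cells, 4000/well, treated 24 h at 37 C with compound; viability measured as CellTiter-Fluor fluorescence after 30 min in the same wells as the luciferase read.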

In assay [4] the target is Peroxisome proliferator-activated receptor gamma (Homo sapiens) (UniProt P37231). Put plainly: qHTS assay to identify small molecule agonists of the peroxisome proliferator-activated receptor gamma (PPARg) signaling pathway (AID 743094; active means well fitted activation curve with a large enough effect in the signal ratio in the repeat runs, not every such curve was filed as active; the % refers to the signal ratio). The method, boiled down: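 GeneBLAzer PPARg UAS-bla HEK293H cells carrying a stably integrated beta-lactamase reporter were pre-incubated 5 h at 37C, then exposed to compounds in DMSO for 17 h at 37C; LiveBLAzer B/G FRET substrate was added for 1 h at room temperature and fluorescence read.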
Chain of Peroxisome proliferator-activated receptor gamma (Homo sapiens) (P37231 whole entry, looked up): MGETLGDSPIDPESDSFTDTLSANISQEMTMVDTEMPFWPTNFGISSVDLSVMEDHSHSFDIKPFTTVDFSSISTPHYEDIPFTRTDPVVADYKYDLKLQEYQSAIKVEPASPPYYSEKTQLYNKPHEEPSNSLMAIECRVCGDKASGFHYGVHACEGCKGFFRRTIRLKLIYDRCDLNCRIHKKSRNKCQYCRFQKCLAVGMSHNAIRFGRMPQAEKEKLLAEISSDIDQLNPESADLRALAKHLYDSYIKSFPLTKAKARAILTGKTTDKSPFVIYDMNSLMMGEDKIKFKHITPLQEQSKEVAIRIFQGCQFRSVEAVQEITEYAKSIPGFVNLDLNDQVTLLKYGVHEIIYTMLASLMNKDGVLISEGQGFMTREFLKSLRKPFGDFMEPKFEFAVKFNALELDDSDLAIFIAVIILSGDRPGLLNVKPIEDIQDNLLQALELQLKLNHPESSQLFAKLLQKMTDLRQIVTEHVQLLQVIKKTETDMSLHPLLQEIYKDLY

Assay [5] can be described thus: qHTS assay to identify small molecule antagonists of the peroxisome proliferator-activated receptor gamma (PPARg) signaling pathway - cell viability counter screen (AID 743194). Further: nearly all actives have a fitted effect of over 55% in size. Further: potency means the concentration at half of the fitted maximal effect. Particulars: Potency: co-treated with 50 nM rosiglitazone. In outline:
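Cytotoxicity counter screen in PPARg-bla HEK293H cells, same wells as reporter assay. Compounds plus 50 nM rosiglitazone (final) for 17 h at 37 C, then viability read by CellTiter-Glo luminescence.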

Assay [6] in a line: qHTS assay for small molecule agonists of the antioxidant response element (ARE) signaling pathway (AID 743202; active means well fitted activation curve with a large enough effect in the signal ratio in the repeat runs, not every such curve was filed as active; the % refers to the signal ratio). The method, boiled down: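 ARE-bla HepG2 cells (beta-lactamase reporter under the antioxidant response element), plated 5 hours, then exposed to compounds 16 hours at 37 C. LiveBLAzer B/G FRET substrate added for 2 hours at room temperature; fluorescence intensity read.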

Assay [7] in a line: qHTS assay for small molecule agonists of the antioxidant response element (ARE) signaling pathway - cell viability counter screen (AID 743203; calls by dose curve; further: nearly all actives have a fitted effect of over 55% in size; further: potency means the concentration at half of the fitted maximal effect). In outline:
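CellSensor ARE-bla HepG2 cells, 2,000 per well, rested 5 hrs at 37C/5% CO2, then exposed to compound in DMSO for 16 hrs; viability read as CellTiter-Glo luminescence after 30 min at room temperature, in the reporter wells.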

Assay [8] is described as follows: qHTS assay for small molecule activators of the heat shock response signaling pathway - cell viability counter screen (AID 743209). Further: nearly all actives have a fitted effect of over 50% in size. The method, boiled down: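 CellSensor HSE-bla HeLa cells, plated overnight at 37 C/5% CO2, were exposed to compounds in DMSO for 5 h at 37 C. Viability was then read in the same wells by CellTiter-Glo luminescence after 30 min at room temperature.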

Assay [9] can be described thus: qHTS assay for small molecule activators of the heat shock response signaling pathway (AID 743210; active means well fitted activation curve with a large enough effect in the signal ratio in the repeat runs, with a control signal flat, not every such curve was filed as active; the % refers to the signal ratio; further: series mostly up to about 63 µM). The method, boiled down: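 HSE-bla HeLa cells (beta-lactamase reporter under heat shock response elements), plated overnight, then exposed to compounds 5 h at 37 C; LiveBLAzer B/G FRET substrate added, 2.5 h at room temperature, fluorescence intensity read.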

The results in this text go back to PubChem BioAssay (Tox21).

The structures appear in SMILES notation. Values joined by “and” are separate entries in the source; they are usually repeats but may differ in a detail not shown here. Equal values may be shown once. Records with an inconclusive call do not appear. A structure can be active in one record and inactive in another. Active and inactive are the calls of the source. Unless noted, the call rests on the fitted dose curve; in most records, active means well fitted curve in the direction sought with a large enough effect in the repeat runs; inconclusive means weak or mixed curves; inactive means no such curve, though single readings can be large; an effect the other way counts as inactive or inconclusive.

Regarding `ClCOCCl`, the Potency result in assay [1], in assay [2], in assay [3], in [5], in [6] and in [7] was “inactive” in each case. Also, the Potency result in assay [8] and in assay [9] was “inactive” in each case. For the same compound, in [4], the compound was classed as inactive.

In the case of `CC(C)[N+](C)(CCC(C(N)=O)(c1ccccc1)c1ccccc1)C(C)C`, the Potency result in assay [1], in assay [2], in [3], in assay [5], in assay [7] and in assay [8] was “inactive” each time. In addition, the Potency result in assay [9] was “inactive”. In assay [4], the compound was classed as inactive.

With `O=C1C2CC=CCC2C(=O)N1SC(Cl)(Cl)Cl` (stereo not drawn), the Potency result in assay [1] was “inactive and 21.3 µM (active)”; in assay [3], “inactive and 42.6 µM (active)”; in assay [5], 3.83 µM (active); in [7] it was “inactive and 23.9 µM (active)”. Also, the Potency result in assay [2] and in [8] was “inactive” throughout. Besides, the compound was called inactive in [4].

For the compound `CNC(=O)NC(O)C(Cl)(Cl)Cl` (stereo not drawn), the Potency entry in assay [1], in assay [2], in assay [3], in assay [5], in [6] and in assay [7] was “inactive” each time. Besides, the Potency result in assay [8] and in assay [9] was “inactive” throughout. In addition, the result in assay [4] was inactive.

For `O=c1[nH]c2ccccc2o1`, the Potency entry in [1], in assay [2], in assay [3], in assay [5], in assay [6] and in assay [7] was “inactive” throughout. In addition, the Potency result in assay [8] and in [9] was “inactive” in each case. Further, the call in assay [4] was inactive.

Turning to `O=C(Cl)C(Cl)Cl`, the Potency result in assay [1], in assay [2], in [3], in assay [5], in [6] and in assay [7] was “inactive” throughout. Moreover, the Potency result in assay [8] and in assay [9] was “inactive” throughout. Further, the compound was called inactive in assay [4].

With `CCCCCCC(=O)CCCCCC/C=C/C[C@@H](O)[C@H](O)[C@@](N)(CO)C(=O)O`, the Potency result in assay [1], in [2], in assay [3], in assay [5], in [7] and in [8] was “inactive” in each case. Besides, in [9], the Potency entry was “inactive”. In addition, in assay [4], the call was inactive.

On to `CCSC(=O)Cl`, for which the Potency entry in [1], in assay [2], in [3], in [5], in assay [7] and in [8] was “inactive” each time. In addition, in assay [4], the result was inactive.

As to `OP(O)c1ccccc1`, the Potency result in assay [1], in assay [2], in assay [3], in assay [5], in [6] and in assay [7] was “inactive” in each case. Moreover, the Potency result in [8] and in [9] was “inactive” throughout. Besides, the compound was classed as inactive in assay [4].

Take `O=C(NC(=O)c1c(F)cccc1F)Nc1cc(Cl)c(F)c(Cl)c1F`: the Potency result in assay [1], in [2], in assay [3], in assay [5], in assay [7] and in assay [8] was “inactive” each time. In assay [9], the Potency result was “inactive”. In addition, the result in assay [4] was inactive.
